Measured values taken from PubChem BioAssay AID2685 (National Center for Advancing Translational Sciences (NCATS), 2010).
About 2,100 (0.66%) of roughly 320,000 compounds were called active. Roughly 53% stayed inconclusive and do not appear here. The sample holds actives, similar compounds and a random draw of the others, so the mix is not that of the screen. Calls come from the whole dose curve; as a rule, active = well fitted inhibition curve with a large enough effect in the signal ratio, with a control signal flat (not every such curve was filed as active); inconclusive = small, poorly fitted or top-dose-only effect, or effect the other way, or a change in a side signal; inactive = flat fitted curve, though single readings scatter; the % refers to the signal ratio.

Assay: qHTS Assay for Lipid Storage Modulators in Drosophila S3 Cells;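 for cell number change: cells counted by Cell Tracker Red CMTPX staining in the red channel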; for lipid storage change, negative = inhibition: % is set by controls: 0 for no effect and ±100 for the full control effect
Conditions: BODIPY lipid droplet fluorescence, 18-24 h, cells fed with added oleic acid; cell number change: measured here: cell count max response; series mostly up to 46.1 µM; lipid storage change, negative = inhibition: at the top concentration
Outline: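 Drosophila S3 cells got compounds at several concentrations plus oleic acid (400 uM solution). Laser-scanning cytometry with 488 nm excitation read lipid droplets at 500-530 nm and cells at 575-640 nm. Percent activity was relative to 20 uM Triacsin C.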
Potency is the fitted concentration of half-maximal effect.

| Compound | lipid storage change, negative = inhibition | cell number change | outcome | Potency |
| --- | --- | --- | --- | --- |
| COc1ccc(-c2nc(CS(=O)(=O)CC(=O)NCc3cccc(OC)c3OC)c(C)o2)cc1 | 1.65% (inactive) | 10.4% |  |  |
| CCCOc1cccc(C2/C(=C(/O)c3ccncc3)C(=O)C(=O)N2CCCN(C)C)c1 (configuration not stated) |  | -3.79% | inactive |  |
| OCC1(CCc2ccccc2)CCN(Cc2cnc(N3CCCC3)s2)CC1 | -4.43% (inactive) | -1.4% |  |  |
| Oc1ccc(Br)cc1C=Nc1ccc(Cl)cc1 | -3.65% (inactive) | -3.17% |  |  |
| CCOC(=O)NC(=O)CSc1cc(C)c2cc(C)cc(C)c2n1 | 4.15% (inactive) | -6.06% |  |  |
| COc1ccc(N2C(=O)Cc3ccccc3C2=O)cc1 | 7.06% (inactive) | 10.9% |  |  |
| Cc1ccccc1CN(C)C(C)C(=O)NCc1ccccc1 (configuration not stated) | 7.5% (inactive) | 16.8% |  |  |
| Cc1c(N(C(=O)c2cnccn2)C2(C(=O)NC3CCCC3)CCCCC2)c(=O)n(-c2ccccc2)n1C | -2.91% (inactive) | -4% |  |  |
| CC(=O)Nc1ccc2nc(NS(=O)(=O)c3ccc(C)cc3)sc2c1 | 14.3% (inactive) | 2.04% |  |  |
| O=C1C=C(N2CCOCC2)c2ccccc2C1=O |  | -6.93% |  | 4.11 µM (active) |
| O=S(=O)(c1ccc(Oc2ccccc2)cc1)N1CCOCC1 |  |  | inactive |  |
| COc1cc(/C=C2\SC(=S)N(CCC(=O)Nc3ccccc3O)C2=O)cc(OC)c1OC | -14.3% (inactive) |  |  |  |
| CCOC(=O)Nc1cc2c(C)cc(=O)oc2cc1C | 38.2% (inactive) | 12.9% |  |  |
| CC(C)=CC(=O)O[C@@H]1Cc2cc3ccc(=O)oc3cc2OC1(C)C |  | -1.68% | inactive |  |
| CCOC(=O)N1CCN(C(=O)c2ccc3c(=O)n(CCc4ccc(OC)c(OC)c4)c(=O)[nH]c3c2)CC1 |  | 12.7% |  | 1.3 µM (active) |
| CCC1CN(C(=O)N2CCC(C(=O)NCc3ccc(C)o3)CC2)c2ccccc2O1 (configuration not stated) |  |  | inactive |  |
| O=C1NC(=O)N(Cc2ccccc2)C1=O | -3.6% (inactive) | -0.926% |  |  |
| O=C(Cc1cccc(C(F)(F)F)c1)NCc1cccnc1 | -11.2% (inactive) | 16.2% |  |  |
| Cc1ccccc1C(=O)NC1CCN(C(=O)Nc2ccc(F)cc2)CC1 |  | 8.56% | inactive |  |
| CCCc1cc(=O)oc2cc(C)cc(OCC(=O)NCc3ccccn3)c12 |  | 6.85% |  | 11.6 µM (active) |
| COc1ccc(CNc2nc(-c3ccccc3)nc3ccccc23)cc1OC | 4% (inactive) | -4.67% |  |  |
| CC(C)n1c(N)c(C#N)c2ccc([N+](=O)[O-])cc2c1=O | -3.14% (inactive) | 17.3% |  |  |
| CCc1cc(C(=O)N2CCN(S(=O)(=O)c3ccc(Cl)cc3)CC2)sc1C |  | 6.97% |  | 11.6 µM (active) |

| Compound | lipid storage change, negative = inhibition | cell number change | outcome | Potency |
| --- | --- | --- | --- | --- |
| O=C(COC(=O)Cn1cnc2ccccc21)NCCc1ccc(Cl)cc1 |  | 22.6% |  | 8.2 µM (active) |
| OC(COc1ccccc1)CN1CCOCC1 (configuration not stated) | 0.356% (inactive) | 9.9% |  |  |
| COc1cc(C(=O)N2CCN(C3CCCCC3)CC2)cc(OC)c1OC | -6.47% (inactive) | 26.9% |  |  |
| CC(=O)Nc1ccc(S(=O)(=O)c2ccc(C)cc2)cc1 | -24% (inactive) | -22.1% |  |  |
| Cc1cc(N2CCCCC2)nc2c(C)cccc12 | 9.06% (inactive) | 3.12% |  |  |
| CCOc1cc(S(=O)(=O)NCc2ccccc2)ccc1Br | 13.7% (inactive) | -16.8% |  |  |
| Cc1ccc(S(=O)(=O)CC(=O)Nc2nc(-c3ccccc3)cs2)cc1 |  |  | inactive |  |
| Cc1ccc(S(=O)(=O)NNC(=O)C2CCCCC2)cc1 |  | 6.31% |  | 0.651 µM (active) |
| CCc1cc(=O)oc2cc(C)cc(OC(C)C(=O)NC3CC(C)(C)NC(C)(C)C3)c12 (configuration not stated) |  | 17.3% | inactive |  |
| OC(COc1c(F)cc(Br)cc1F)CN1CCc2ccccc2C1 (configuration not stated) | 12.2% (inactive) | -1.04% |  |  |
| O=C1Nc2c(c(=O)[nH]c(=O)n2-c2ccccc2F)C(C(F)(F)F)(C(F)(F)F)N1 | -3.91% (inactive) | 12.5% |  |  |
| CCc1cccc2c(C(=O)COC(=O)c3cccc(S(=O)(=O)N(C)C4CCCCC4)c3)c[nH]c12 |  | 6.53% | inactive |  |
| CC(NC(=O)c1ccc(Br)cc1)C(=O)NC1=NCCS1 (configuration not stated) | -5.54% [at 9.22 µM] (inactive) | 5.62% |  |  |
| O=C(Nc1nc(-c2ccc(Cl)cc2)cs1)C1=COCCO1 |  | -17.4% |  | 9.2 µM (active) |
| CN1CCN(C(=O)/C=C/c2ccc([N+](=O)[O-])o2)CC1 |  | -21.6% |  | 32.6 µM (active) |
| O=C(CSC1=NCCS1)N1CCN(c2ccccc2)CC1 | -9.79% (inactive) | -11.5% |  |  |
| O=C(CSc1ccc(Cl)cc1)Nc1ncccn1 |  | 8.97% | inactive |  |
| N#C/C(=C\c1ccc(-c2ccccc2C(=O)O)o1)c1nc2ccccc2[nH]1 |  | -1.22% | inactive |  |
| O=C(OCCOCCN=C1NS(=O)(=O)c2ccccc21)c1ccc(F)cc1 |  | 13.2% |  | 1.64 µM (active) |
| CCCCn1c(CCNC(=O)c2ccco2)nc2ccccc21 | -21.9% (inactive) | 8.05% |  |  |
| CC(C)Oc1ccc(N2CC(C(=O)Nc3ccc(N4CCOCC4)cc3)CC2=O)cc1 (configuration not stated) | 7.42% (inactive) | 15.2% |  |  |
| Cn1cc(Br)c(NS(=O)(=O)c2ccc(Cl)s2)n1 | -10.7% (inactive) | 7.84% |  |  |
| Cc1ccc(S(=O)(=O)N(CC(=O)N2CCC(C)CC2)c2cccc(C)c2)cc1 |  |  | inactive |  |
